Eight compounds from PubChem BioAssay (NCI) can be followed below.

About 83,000 compounds went through this panel and 20% of them were active in at least one assay; those are over-represented in the sample as a whole.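 Testing used 96-well plates and a 48-hour single-concentration exposure. Example: -40 means 40% of the starting cells died.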 Values without a mark were called inactive. The source made the active and inactive calls. How the source made its calls: active means growth percent below 10; inactive means the rest.

Some test systems named below: NCI-H23 lung; NCI-H226 lung; NCI-H322M lung; HOP-62 NSCLC; NCI-H460 lung; HOP-92 NSCLC; NCI-H522 lung; A549/ATCC NSCLC; 786-0 renal; COLO 205 colon; DU-145 prostate; K-562 leukemia; MALME-3M melanoma; MDA-MB-231 breast; RXF 393 renal; SF-268 CNS; SF-295 CNS; SF-539 CNS; UACC-257 melanoma; M14 melanoma.
Experiment in all cases: NCI-60 one-dose screen, 48 h (100 = growth as untreated, 0 = no growth, -100 = all killed)
Settings in all cases: 10 µM unless noted

Consider `CC(=O)c1cccc(NS(=O)(=O)c2ccc(C)cc2)c1`, for which the growth with NCI-H23 lung is 83.9%; in the assay with NCI-H226 lung, 91%; in the assay on NCI-H322M lung, 103%; in the assay with HOP-62 NSCLC it was 89.9%; in the assay on NCI-H460 lung it was 102%; in the assay with HOP-92 NSCLC, 74.4%. The growth is 64.4% in the assay on NCI-H522 lung; 100% in the assay on A549/ATCC NSCLC; 89.5% with 786-0 renal; 117% in the assay with COLO 205 colon; 95.1% in the assay on DU-145 prostate; 27.4% in the assay with K-562 leukemia. The growth in the assay on MALME-3M melanoma was 96.9%; with MDA-MB-231 breast, 83.7%; in the assay with RXF 393 renal, 96.3%; with SF-268 CNS, 89.3%; in the assay with SF-295 CNS, 87.6%; in the assay on SF-539 CNS, 74.6%. For the same compound, the figures for the growth with UACC-257 melanoma and with M14 melanoma were 86.6% and 60.6%, respectively.

Regarding `CC(C)Sc1ncnc2nc[nH]c12`, the growth with NCI-H23 lung was 114%; in the assay with NCI-H226 lung it was 102%; with NCI-H322M lung it was 122%; in the assay on HOP-62 NSCLC, 105%; in the assay with NCI-H460 lung, 99.4%; with HOP-92 NSCLC it was 91.7%. The growth in the assay with NCI-H522 lung was 109%; with A549/ATCC NSCLC, 91.6%; with 786-0 renal it was 101%; in the assay with COLO 205 colon, 96.8%; with DU-145 prostate it was 121%; with K-562 leukemia, 113%. Further, the growth is 109% with MALME-3M melanoma; 105% with MDA-MB-231 breast; 93% in the assay with RXF 393 renal; 121% in the assay on SF-268 CNS; 107% in the assay on SF-295 CNS; 100% in the assay on SF-539 CNS. For the same compound, in the assay on UACC-257 melanoma, the growth was 91.7%.

As for `Nc1ccc(F)c(Cl)c1F`, the growth in the assay on NCI-H23 lung is 103%; in the assay on NCI-H226 lung, 91.3%; in the assay on NCI-H322M lung it was 110%; in the assay with HOP-62 NSCLC it was 112%; in the assay with NCI-H460 lung, 101%; in the assay with HOP-92 NSCLC, 80%. Moreover, the growth in the assay on NCI-H522 lung was 108%; with A549/ATCC NSCLC, 113%; in the assay on 786-0 renal, 101%; with COLO 205 colon it was 118%; with DU-145 prostate, 111%; in the assay with K-562 leukemia it was 100%. Also, the growth was 107% in the assay on MALME-3M melanoma; 101% with MDA-MB-231 breast; 97.1% in the assay on RXF 393 renal; 106% with SF-268 CNS; 107% with SF-295 CNS; 103% in the assay with SF-539 CNS. Moreover, the growth with UACC-257 melanoma was 118%; in the assay with M14 melanoma it was 97.2%.

Consider `NC(=S)c1c(N)n(C2OC(CO)C(O)C2O)c2ncnc(N)c12` (configuration not stated), for which the growth was -0.783% (active) in the assay on NCI-H23 lung; 14% in the assay with NCI-H226 lung; -25.8% (active) in the assay with NCI-H322M lung; 3.76% (active) in the assay with HOP-62 NSCLC; -0.26% (active) with NCI-H460 lung; -21.5% (active) in the assay on HOP-92 NSCLC. Further, the growth with NCI-H522 lung is -53.5% (active); with A549/ATCC NSCLC it was 5.46% (active); in the assay on 786-0 renal, -0.846% (active); in the assay with COLO 205 colon, -50.9% (active); with DU-145 prostate, 4.75% (active); in the assay with K-562 leukemia, -17.2% (active). Moreover, the growth was -53.4% (active) in the assay with MALME-3M melanoma; 29.7% in the assay on MDA-MB-231 breast; -69.3% (active) with RXF 393 renal; -3.78% (active) in the assay with SF-268 CNS; -0.294% (active) in the assay with SF-295 CNS; -51.2% (active) in the assay on SF-539 CNS. For the same compound, the results for the growth in the assay on UACC-257 melanoma and in the assay with M14 melanoma were -10.2% (active) and -24.5% (active), respectively.

As for `CCCC(=O)CC(=O)c1ccccc1`, the growth in the assay with NCI-H23 lung was 96%; with NCI-H226 lung, 91.7%; in the assay with NCI-H322M lung, 95.1%; with HOP-62 NSCLC, 92.8%; in the assay with NCI-H460 lung, 106%; with HOP-92 NSCLC, 95.6%. For the same compound, the growth in the assay with NCI-H522 lung was 78.1%; in the assay on A549/ATCC NSCLC it was 97.9%; in the assay with 786-0 renal, 103%; in the assay with COLO 205 colon it was 113%; with DU-145 prostate, 106%; with K-562 leukemia, 112%. The growth in the assay with MALME-3M melanoma was 107%; in the assay with MDA-MB-231 breast, 111%; with RXF 393 renal, 93.6%; in the assay with SF-268 CNS it was 97.3%; in the assay on SF-295 CNS, 97%; in the assay on SF-539 CNS, 104%. The growth was 80.9% in the assay with UACC-257 melanoma and 100% in the assay on M14 melanoma.

Consider `O=C(Nc1ccccc1)c1ccco1`, for which the growth in the assay with NCI-H23 lung is 96.2%; with NCI-H226 lung it was 99.1%; in the assay with NCI-H322M lung, 101%; with HOP-62 NSCLC it was 101%; in the assay on NCI-H460 lung, 108%; with HOP-92 NSCLC it was 98.8%. Also, the growth in the assay with NCI-H522 lung was 100%; in the assay with A549/ATCC NSCLC, 97.9%; with 786-0 renal it was 92.8%; with COLO 205 colon, 115%; in the assay with DU-145 prostate it was 112%; in the assay on K-562 leukemia, 93.7%. The growth was 92.9% in the assay with MALME-3M melanoma; 112% in the assay with MDA-MB-231 breast; 123% in the assay on RXF 393 renal; 117% in the assay on SF-268 CNS; 103% in the assay with SF-295 CNS; 102% in the assay with SF-539 CNS. Further, the figures for the growth in the assay on UACC-257 melanoma and with M14 melanoma were 107% and 97%, respectively.

For `CCC(C)C1CCC(O)CC1` (configuration not stated), the growth in the assay on NCI-H23 lung is 96.3%; in the assay on NCI-H226 lung it was 101%; in the assay with NCI-H322M lung, 100%; with HOP-62 NSCLC it was 110%; in the assay on NCI-H460 lung it was 108%; in the assay on HOP-92 NSCLC it was 102%. Also, the growth in the assay with NCI-H522 lung was 101%; in the assay with A549/ATCC NSCLC, 103%; in the assay with 786-0 renal it was 100%; in the assay on COLO 205 colon, 112%; with DU-145 prostate it was 101%; in the assay on K-562 leukemia, 99.2%. The growth was 32.8% in the assay on MALME-3M melanoma; 112% in the assay with MDA-MB-231 breast; 108% with RXF 393 renal; 99.3% in the assay on SF-268 CNS; 105% in the assay on SF-295 CNS; 94.8% with SF-539 CNS. Moreover, in the assay with UACC-257 melanoma, the growth was 103%.

For the compound `CC(=O)c1cc(O)ccc1O`, the growth was 92.9% in the assay on NCI-H23 lung; 98% in the assay with NCI-H226 lung; 97.4% in the assay with NCI-H322M lung; 89.3% with HOP-62 NSCLC; 108% in the assay with NCI-H460 lung; 58.9% in the assay with HOP-92 NSCLC. For the same compound, the growth with NCI-H522 lung is 100%; in the assay with A549/ATCC NSCLC, 103%; in the assay with 786-0 renal, 94.5%; with COLO 205 colon, 123%; in the assay on DU-145 prostate, 114%; with K-562 leukemia, 91.7%. Moreover, the growth in the assay on MALME-3M melanoma was 111%; with MDA-MB-231 breast it was 96.6%; in the assay on RXF 393 renal, 88.8%; in the assay on SF-268 CNS it was 109%; with SF-295 CNS it was 104%; with SF-539 CNS, 92.5%. Moreover, the growth in the assay on UACC-257 melanoma was 104%.
